Many of the other results were omitted from the sample, so hits are more common in it than they were.
Pf Dd2 inh: qHTS Primary assay for Inhibitors of Plasmodium falciparum Dd2 growth in vitro; P. falciparum Dd2 growth, SYBR Green, 72 h; 120,000 compounds, 4.3% hits; AID 1347417, 2020; Potency, µM (highest dose often 28.9 µM), hits mostly inhibitors; active = well fitted inhibition curve with a large enough effect; note: nearly all actives have a fitted effect of over 65% in size
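Readout: SYBR Green fluorescence, 485 nm excitation, 535 nm emission, after ~16 h lysis at 37C. Before that, Dd2-infected red cells (2.5% hematocrit) grew 72 h with compound, 29 uM top final concentration.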
Numbers stand for hits; 0 = inactive; [ ] = remark or other dose.

SMILES | Pf Dd2 inh
COc1cccc(C(O)c2nc(C(=O)NC3CCN(C)CC3)c(C)o2)c1 (stereo not drawn) | 0
Cc1c(C)n(Cc2ccccc2)c2ccc(C(=O)NC(C)c3ccccc3)cc12 (stereo not drawn) | 0
COC(=O)[C@@H]1Cc2c([nH]c3ccccc23)[C@H]2C[C@@H](NCCN(C)C)C[C@@H](c3cccc(Cl)c3)N21 | 2.8µM
CCOC(=O)c1cc(-c2ccc(OC)cc2)n(CCC(=O)NCc2ccc(OC)cc2)c1C | 4µM
CCN(CC)C(=O)c1ccccc1NC(=O)c1cccc(S(=O)(=O)N2CCC(C)CC2)c1 | 0[5.79 µM]
O=C(NC1CCN(c2nnc3ccccn23)CC1)c1ccc(Cl)s1 | 0
CNC(=O)C(C)(C)N1CCC[C@H]1C(=O)N1CCCCC1 | 0
O=C(CCc1nc2cccnc2n1Cc1cccs1)Nc1cccc(Cl)c1 | 11µM
CN1CCN(C(=O)C2CCCN(C3CCN(c4cc(C#N)ccn4)CC3)C2)CC1 (stereo not drawn) | 0
Cc1cccc(C(=O)Nc2ccc(-c3nnc4n3CCCC4)cc2)c1 | 0
CCOc1ccc(C(=O)N2CC(c3nnc(C(C)C)o3)C3(CCOCC3)C2)cc1 (stereo not drawn) | 0
Cc1ncc(C(=O)NC(c2ccccc2)c2nnc(N)s2)c(=O)[nH]1 (stereo not drawn) | 0
COCc1noc([C@@H]2CC(F)(F)CN2C(=O)c2cnc(C)cn2)n1 | 0
COCCOC1CCOC2(CCN(C(=O)c3ccccc3)CC2)C1 (stereo not drawn) | 0
O=C1Nc2ccccc2O[C@H]2C[C@@H]1N(C1CCCC1)C2 | 0
CCN(CCOC)Cc1cn(C)nc1-c1ccc(C2CCCCC2)cc1 | 10µM
CC(C)(C)n1cc(-c2cc(C(=O)N3C[C@H]4CC[C@H]3C4)c3ccccc3n2)cn1 | 0
CCC(=O)N1CC(=O)Nc2ccc(C)cc2C1c1ccc(F)cc1 (stereo not drawn) | 0
Cc1c(-c2ccc(Cl)cc2)c(=O)oc2c(CN3CCN(C)CC3)c(O)ccc12 | 10µM
CC(C)CSc1ccccc1NC(=O)c1sc2nc(-c3ccncc3)ccc2c1N | 3.2µM
C#CCn1c(=O)n(-c2cccc(Cl)c2C)c(=O)c2c3c(sc21)CN(C(C)=O)CC3 | 0
CCN1c2cc(C(=O)Nc3cccc(C(C)C)c3)ccc2C(=O)N2CCCCCC21 (stereo not drawn) | 0
CS(=O)(=O)N1CC2(CCCN2Cc2ccc(Cl)cc2)Cc2ccccc21 (stereo not drawn) | 0
Cc1oc2c(c1C(=O)N1CCCC1)CN(Cc1cccc(F)c1)CC2 | 0
COc1ccc(CN2C[C@H]3CN(Cc4cccc(OC(F)(F)F)c4)CCN3C2=O)cc1 | 0
SMILES | Pf Dd2 inh
O=C(c1ccsc1)N1CCC(Cc2nc(C3CCOCC3)no2)CC1 | 0
O=C(NCCOc1ccccc1)c1cnc2n1CCN(Cc1ccncc1Cl)CC2 | 0
Cc1[nH]ncc1CNC(=O)c1ccc(CC2CCN(S(C)(=O)=O)CC2)cc1 | 0
CCCS(=O)(=O)N1CCC(Cc2nncn2-c2ccccc2)CC1 | 0
CC(=O)N1CC2(CCN(Cc3ccc(Cl)cc3)CC2)Cc2ccccc21 | 0
CCC(=O)N1CC(C(=O)N2CCN(c3ccccn3)CC2)C2(CCOCC2)C1 (stereo not drawn) | 0
CCc1nnc2ccc(N3CCN(C)CC3)nn12 | 0
CN1C[C@@H](NC(=O)c2ccc3c(c2)OCO3)C[C@H]1c1nc(-c2ccc(Cl)cc2)no1 | 10µM
Cc1noc(C)c1-c1cc2cc(CO)oc2c(NCCN2CCOCC2)n1 | 0
CCCn1c(CCC(=O)Nc2cccc(CC)c2)nc2cccnc21 | 0
Cc1cccc(C)c1NC(=O)CSc1nc2ccccc2c2nc(CCc3c(C)n[nH]c3C)nn12 | 0
CC1=C[C@@H](CNC(=O)C(C)(C)C)[C@H](C(C)C)C[C@H]1Cc1nnc(-c2ccncc2)o1 | 0
Cc1nn2c(c1-c1ccccc1Oc1ccccc1)N(Cc1cccc(C#N)c1)CCC2 | 0
CCc1ccc(S(=O)(=O)c2cn(Cc3ccc(OC)cc3)c3cc(OC)c(OC)cc3c2=O)cc1 | 11.2µM
COCC(=O)Nc1ccc(-c2noc([C@@H]3CCCN3Cc3cc4ccccc4o3)n2)cn1 | 0
CCCS(=O)(=O)Nc1ccc2n(c1=O)C[C@H]1C[C@@H]2CN(C(=O)c2ccc(-c3ccccc3)cc2)C1 | 0
COc1ccc(CN2CC(CNc3ccccc3)C3(C2)CN(c2ccccc2)C3)cc1O (stereo not drawn) | 3.5µM
CC(=O)N1CCC(NC2(Cc3cc(CN(C)C)on3)COC2)CC1 | 0
COc1ccc(C(=O)NCCC2CCN(C(=O)Nc3ccc(F)cc3)CC2)cc1OC | 0
Cc1ccc(NC(=O)CN2C(=O)CC(c3ccc(F)cc3)=Nc3ccccc32)cc1F | 0
CC(C)Cc1cc(C(=O)NCC2(c3ccccc3F)CCCC2)on1 | 0
COc1ccc(CN2C[C@@H](F)[C@@H](OCc3nc4ncccc4[nH]3)C2)cc1 | 0
CNC(=O)N1CCOc2ccc(CCC(=O)NCC3CC3)cc2C1 | 0
COc1ccc(OC)c(NC(=O)CSc2ccc(-c3sc(C)nc3C)nn2)c1 | 0
CCCCc1cc(C[C@@H]2C[C@H](NC(=O)NCC)C2(C)C)no1 | 0
SMILES | Pf Dd2 inh
COCC1CCN(Cc2cc3ccc(OC)cc3nc2-c2cccc(C)c2)C1 (stereo not drawn) | 11.2µM
CC1CCN(CC2CCCN(C(=O)COc3ccc(F)cc3)CC2)CC1 (stereo not drawn) | 0
c1cnc2nc(-c3c[nH]c4ccccc34)[nH]c2c1 | 0
CNC(=O)[C@@H]1CN(C(=O)CCc2ccc(OC)cc2)C[C@H]1COC | 0
CC(=O)NC1(C)CN(Cc2ccc(-c3cccc(C(F)(F)F)c3)s2)C1 | 7.1µM
CC(=O)NCCC(=O)N1Cc2ccccc2CC2(CCCN2Cc2ccncc2)C1 (stereo not drawn) | 0
O=C(c1nc2sccn2c1Br)N1CCC(N2CCCCCC2=O)CC1 | 0
CCOc1cc(=O)n2c(c1C(=O)Nc1ccc(C(N)=O)cc1)CCCC2 | 0
CCOC(=O)c1ccccc1NC(=O)C1CCN(c2ncnc3c2nc2n3CCCCC2)CC1 | 0
CN1CC2(CCN(Cc3ccccn3)CC2)CC1C(=O)N1CCOCC1 (stereo not drawn) | 0
CC(c1cccc(-c2nc3c(cc2C(N)=O)CCC3)c1)N1CCCC1 (stereo not drawn) | 0
O=C(NCCc1ccccc1)c1ccc(CSc2nc3ccncc3n2Cc2ccc(F)cc2)cc1 | 7.08µM
CCc1ccc(S(=O)(=O)N2[C@@H]3CC[C@H]2CC(NC(=O)c2ccncc2)C3)cc1 (stereo partly drawn) | 0
O=C1COc2ccc(-c3ccoc3)nc2CN1Cc1ccc(C(F)(F)F)cc1 | 13µM
COc1ccc(-c2nc(C)nc3c2CN(C(=O)c2ccc(F)cc2)CC3)cc1 | 0
COc1ccc(CNc2ncnc3c2CN(C2CCCNC2)C(=O)CN3C)cc1 (stereo not drawn) | 0
Cc1ccc(Oc2c(C(F)(F)F)oc3c(CN4CCCCC4C)c(O)ccc3c2=O)cc1 (stereo not drawn) | 0
Cc1ccc(C(N)=O)cc1-c1cc(NCc2cccnc2)nc2[nH]ccc12 | 0
O=C(COc1ccccc1)N(Cc1cccnc1)c1nc2ccc(F)cc2s1 | 0
O=C(c1ccc2ccccc2c1)N1C[C@@H]2C[C@H](C1)c1ccc(NS(=O)(=O)Cc3ccccc3)c(=O)n1C2 | 0
COc1cccc(NC(=O)c2ccc3c(c2)C(O)CCCCCN3C)c1 (stereo not drawn) | 0
CC(C)(C)OC(=O)N1CCC(c2c(C(=O)N3CCN(Cc4ccccc4)CC3)cnn2-c2cccc(Cl)c2)CC1 | 3.2µM
CC(=O)NC1(C)CCN(Cc2cnc(-c3ccccc3)s2)CC1 | 0
CC(C)Cc1cc(C(=O)NCc2noc(-c3c(F)cccc3F)n2)no1 | 0
CCc1ccc(NS(=O)(=O)c2ccc3[nH]cc(C(=O)NCCc4ccccc4)c(=O)c3c2)cc1 | 0
